Experimental data: the supplement of paper PMC12819154, “High-throughput peptide-centric local stability assay extends protein–ligand identification to membrane proteins, tissues and bacteria” (Nature Structural & Molecular Biology, 2025)

These targets were tested with CN[C@@H]1C[C@H]2O[C@@](C)([C@@H]1OC)n1c3ccccc3c3c4c(c5c6ccccc6n2c5c31)C(=O)NC4 [staurosporine] (assay: log2 fold change of tryptic peptide abundance, ligand vs vehicle (limited proteolysis) (log2 ratio); higher = more trypsin-susceptible (destabilized)). Conditions: ligand concentration: 20 uM; sample: K562 cleared lysate; digestion: 4 min, 22 C (HT-PELSA RT4min, Orbitrap Astral).

Chain of UniProt Q13546 (Q13546 whole entry): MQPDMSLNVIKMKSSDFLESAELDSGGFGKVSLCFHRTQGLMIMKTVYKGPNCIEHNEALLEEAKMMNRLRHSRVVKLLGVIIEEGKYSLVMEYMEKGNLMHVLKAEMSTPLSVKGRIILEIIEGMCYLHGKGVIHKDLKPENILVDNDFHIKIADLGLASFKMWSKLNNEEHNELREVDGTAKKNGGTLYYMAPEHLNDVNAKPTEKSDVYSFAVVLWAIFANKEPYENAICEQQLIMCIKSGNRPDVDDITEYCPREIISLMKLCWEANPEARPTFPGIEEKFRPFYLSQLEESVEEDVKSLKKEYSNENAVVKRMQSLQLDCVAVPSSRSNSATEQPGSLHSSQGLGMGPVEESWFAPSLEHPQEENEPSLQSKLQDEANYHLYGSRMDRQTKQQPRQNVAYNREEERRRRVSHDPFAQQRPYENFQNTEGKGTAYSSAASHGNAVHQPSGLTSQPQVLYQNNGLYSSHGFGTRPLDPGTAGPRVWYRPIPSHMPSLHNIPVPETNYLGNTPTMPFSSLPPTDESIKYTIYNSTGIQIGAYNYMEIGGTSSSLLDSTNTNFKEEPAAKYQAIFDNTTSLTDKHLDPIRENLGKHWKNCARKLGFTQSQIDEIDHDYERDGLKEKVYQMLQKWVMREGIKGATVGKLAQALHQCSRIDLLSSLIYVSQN
Chain of UniProt P53667 (P53667 whole entry, looked up): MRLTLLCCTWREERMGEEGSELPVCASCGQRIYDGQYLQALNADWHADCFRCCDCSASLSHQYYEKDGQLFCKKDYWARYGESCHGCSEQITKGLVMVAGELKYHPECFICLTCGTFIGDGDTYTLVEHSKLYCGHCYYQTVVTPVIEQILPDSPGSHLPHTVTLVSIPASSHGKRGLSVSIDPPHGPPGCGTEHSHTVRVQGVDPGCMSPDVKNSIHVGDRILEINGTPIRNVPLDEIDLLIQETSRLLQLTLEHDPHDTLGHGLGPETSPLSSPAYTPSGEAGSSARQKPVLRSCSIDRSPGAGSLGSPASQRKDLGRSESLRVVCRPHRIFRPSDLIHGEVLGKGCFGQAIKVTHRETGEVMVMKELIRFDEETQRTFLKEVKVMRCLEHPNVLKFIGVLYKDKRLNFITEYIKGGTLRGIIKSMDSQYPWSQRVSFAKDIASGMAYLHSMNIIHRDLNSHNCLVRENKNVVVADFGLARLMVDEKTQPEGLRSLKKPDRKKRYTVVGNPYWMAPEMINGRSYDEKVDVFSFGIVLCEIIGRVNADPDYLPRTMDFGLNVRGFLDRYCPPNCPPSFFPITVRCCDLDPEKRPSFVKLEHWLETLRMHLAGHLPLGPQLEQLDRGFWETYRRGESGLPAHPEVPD
Chain of UniProt P13010 (P13010 whole entry): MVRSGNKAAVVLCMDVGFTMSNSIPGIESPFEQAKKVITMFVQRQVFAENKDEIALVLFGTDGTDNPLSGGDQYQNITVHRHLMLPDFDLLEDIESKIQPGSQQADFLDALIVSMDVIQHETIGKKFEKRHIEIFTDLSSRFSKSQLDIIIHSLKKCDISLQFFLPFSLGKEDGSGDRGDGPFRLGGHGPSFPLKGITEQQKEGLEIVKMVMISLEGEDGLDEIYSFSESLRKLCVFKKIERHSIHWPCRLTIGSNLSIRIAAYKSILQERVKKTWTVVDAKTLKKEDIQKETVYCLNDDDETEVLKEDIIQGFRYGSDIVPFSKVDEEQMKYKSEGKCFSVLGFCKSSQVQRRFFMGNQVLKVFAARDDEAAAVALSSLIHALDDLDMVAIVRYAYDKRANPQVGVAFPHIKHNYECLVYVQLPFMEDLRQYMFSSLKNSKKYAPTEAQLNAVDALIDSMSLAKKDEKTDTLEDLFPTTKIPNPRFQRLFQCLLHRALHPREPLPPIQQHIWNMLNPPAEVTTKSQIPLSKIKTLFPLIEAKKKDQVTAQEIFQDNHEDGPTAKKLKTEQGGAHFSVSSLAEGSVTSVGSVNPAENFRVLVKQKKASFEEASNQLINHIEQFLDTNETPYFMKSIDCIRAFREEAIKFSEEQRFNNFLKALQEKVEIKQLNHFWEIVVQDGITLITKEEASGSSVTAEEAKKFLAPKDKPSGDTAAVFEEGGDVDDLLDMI
Chain of UniProt O75170 (O75170 whole entry): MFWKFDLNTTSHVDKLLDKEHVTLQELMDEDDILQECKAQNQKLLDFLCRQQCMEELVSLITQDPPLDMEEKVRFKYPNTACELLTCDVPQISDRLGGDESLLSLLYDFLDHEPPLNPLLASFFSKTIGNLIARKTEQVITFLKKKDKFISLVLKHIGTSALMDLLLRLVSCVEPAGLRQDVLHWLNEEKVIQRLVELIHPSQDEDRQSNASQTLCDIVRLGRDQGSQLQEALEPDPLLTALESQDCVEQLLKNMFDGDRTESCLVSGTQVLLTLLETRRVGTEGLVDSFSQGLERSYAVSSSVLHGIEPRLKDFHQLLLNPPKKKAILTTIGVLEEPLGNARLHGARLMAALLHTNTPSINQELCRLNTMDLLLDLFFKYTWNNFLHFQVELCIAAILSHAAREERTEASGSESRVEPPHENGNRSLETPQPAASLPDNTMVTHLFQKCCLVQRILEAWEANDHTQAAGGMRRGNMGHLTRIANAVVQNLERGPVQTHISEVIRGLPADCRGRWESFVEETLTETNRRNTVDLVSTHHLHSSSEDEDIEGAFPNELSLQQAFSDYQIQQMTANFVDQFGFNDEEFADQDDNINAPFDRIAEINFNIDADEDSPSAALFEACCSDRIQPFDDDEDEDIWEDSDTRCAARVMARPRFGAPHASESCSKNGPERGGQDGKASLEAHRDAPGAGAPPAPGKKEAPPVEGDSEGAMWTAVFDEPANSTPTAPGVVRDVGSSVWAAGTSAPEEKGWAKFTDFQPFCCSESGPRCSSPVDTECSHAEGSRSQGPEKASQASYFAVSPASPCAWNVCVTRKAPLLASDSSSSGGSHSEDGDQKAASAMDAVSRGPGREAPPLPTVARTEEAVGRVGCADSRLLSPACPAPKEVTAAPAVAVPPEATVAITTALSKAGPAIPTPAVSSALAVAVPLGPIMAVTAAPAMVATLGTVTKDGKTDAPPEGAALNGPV
Chain of UniProt P37802 (P37802 whole entry): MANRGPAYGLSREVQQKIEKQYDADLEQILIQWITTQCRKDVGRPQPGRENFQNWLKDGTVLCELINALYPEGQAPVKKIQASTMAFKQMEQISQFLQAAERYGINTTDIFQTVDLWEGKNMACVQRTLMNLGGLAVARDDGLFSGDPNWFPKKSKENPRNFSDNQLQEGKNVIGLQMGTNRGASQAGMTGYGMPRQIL
Chain of UniProt Q15418 (Q15418 whole entry): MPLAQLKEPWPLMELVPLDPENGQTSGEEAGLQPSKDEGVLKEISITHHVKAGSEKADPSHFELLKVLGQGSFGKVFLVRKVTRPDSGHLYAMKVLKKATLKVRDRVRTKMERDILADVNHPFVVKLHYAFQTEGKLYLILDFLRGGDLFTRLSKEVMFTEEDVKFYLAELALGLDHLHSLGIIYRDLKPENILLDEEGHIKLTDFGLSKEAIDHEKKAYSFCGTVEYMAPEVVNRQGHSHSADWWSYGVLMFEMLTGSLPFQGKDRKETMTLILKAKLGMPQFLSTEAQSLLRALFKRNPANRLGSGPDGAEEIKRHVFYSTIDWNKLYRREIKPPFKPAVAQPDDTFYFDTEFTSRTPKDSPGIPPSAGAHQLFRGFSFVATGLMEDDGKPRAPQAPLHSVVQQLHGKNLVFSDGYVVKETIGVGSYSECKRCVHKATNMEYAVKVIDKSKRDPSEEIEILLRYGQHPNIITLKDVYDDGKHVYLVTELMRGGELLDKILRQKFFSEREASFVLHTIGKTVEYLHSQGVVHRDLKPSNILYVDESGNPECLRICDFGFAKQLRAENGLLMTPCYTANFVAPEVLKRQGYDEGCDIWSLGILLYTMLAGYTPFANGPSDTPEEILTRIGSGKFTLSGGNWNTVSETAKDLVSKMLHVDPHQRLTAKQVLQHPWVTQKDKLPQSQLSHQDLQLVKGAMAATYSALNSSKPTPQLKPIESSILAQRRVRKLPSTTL
Chain of UniProt P62995 (P62995 whole entry): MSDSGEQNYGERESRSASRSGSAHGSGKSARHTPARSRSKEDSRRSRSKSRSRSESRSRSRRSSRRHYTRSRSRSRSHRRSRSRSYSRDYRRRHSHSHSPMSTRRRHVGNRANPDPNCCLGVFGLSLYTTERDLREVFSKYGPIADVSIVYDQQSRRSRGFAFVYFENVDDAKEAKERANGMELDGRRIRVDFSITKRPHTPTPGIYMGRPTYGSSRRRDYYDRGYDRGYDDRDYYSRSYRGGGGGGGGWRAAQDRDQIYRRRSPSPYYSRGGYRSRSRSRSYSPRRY
Chain of UniProt P36551 (P36551 whole entry): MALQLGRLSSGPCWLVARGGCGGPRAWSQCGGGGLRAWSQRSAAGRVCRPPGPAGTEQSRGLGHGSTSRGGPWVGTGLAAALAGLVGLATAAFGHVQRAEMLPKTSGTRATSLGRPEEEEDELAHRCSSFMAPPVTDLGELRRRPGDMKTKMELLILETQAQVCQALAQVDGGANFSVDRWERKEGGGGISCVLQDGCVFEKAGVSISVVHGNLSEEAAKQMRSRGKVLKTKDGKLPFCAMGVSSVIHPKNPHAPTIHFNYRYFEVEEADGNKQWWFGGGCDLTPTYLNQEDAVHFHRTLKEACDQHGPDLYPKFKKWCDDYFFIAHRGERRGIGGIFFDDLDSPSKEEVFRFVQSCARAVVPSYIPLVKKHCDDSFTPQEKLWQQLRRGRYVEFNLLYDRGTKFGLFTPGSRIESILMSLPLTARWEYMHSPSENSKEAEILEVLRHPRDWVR

Target | log2 fold change
TAGLN2 (peptide sequence: TLMNLGGLAVAR, peptide start residue: 128) (UniProt P37802) | 0.271
UniProt P62995 (peptide sequence: SPSPYYSR, peptide start residue: 264) | 1.31
XRCC5 (peptide sequence: VDEEQMK, peptide start residue: 326) (UniProt P13010) | -0.825
TIMM44 (peptide sequence: ALSQGVESVKK, peptide start residue: 178) (UniProt O43615) | 0.555
PRKD2 (peptide sequence: LSSTSLASGHSVR, peptide start residue: 196) (UniProt Q9BZL6) | 1.18
IARS (peptide sequence: AVPSWFVR, peptide start residue: 411) (UniProt P41252) | 0.326
LIMK1 (peptide sequence: VNADPDYLPR, peptide start residue: 546) (UniProt P53667) | -1.05
CPOX (peptide sequence: EAEILEVLR, peptide start residue: 439) (UniProt P36551) | -1.06
UniProt Q15418 (peptide sequence: DILADVNHPFVVK, peptide start residue: 114) | -1.43
UniProt O75170 (peptide sequence: ILEAWEANDHTQAAGGMR, peptide start residue: 456) | -0.977
RIPK1 (peptide sequence: IADLGLASFK, peptide start residue: 154) (UniProt Q13546) | -0.814
